The term AC50 denotes the concentration giving half of the maximal activity seen.

The whole screen tested about 16,000 compounds, of which about 5,100 (32%) were called active. Another 25% or so got no clear call; they are omitted. Some of the results follow. Values without a mark were called inactive. The call rests on the fitted dose curve; in most records, active means well fitted curve in the direction sought with a large enough effect; inconclusive means small, poorly fitted or top-dose-only effect, or effect the other way; inactive means no such curve, though single readings can be large or run the other way.
On the % scale 0 is the no-effect control and ±100 the full control effect.

Cytochrome P450 3A4 (Homo sapiens), sequence (P08684 whole entry, looked up): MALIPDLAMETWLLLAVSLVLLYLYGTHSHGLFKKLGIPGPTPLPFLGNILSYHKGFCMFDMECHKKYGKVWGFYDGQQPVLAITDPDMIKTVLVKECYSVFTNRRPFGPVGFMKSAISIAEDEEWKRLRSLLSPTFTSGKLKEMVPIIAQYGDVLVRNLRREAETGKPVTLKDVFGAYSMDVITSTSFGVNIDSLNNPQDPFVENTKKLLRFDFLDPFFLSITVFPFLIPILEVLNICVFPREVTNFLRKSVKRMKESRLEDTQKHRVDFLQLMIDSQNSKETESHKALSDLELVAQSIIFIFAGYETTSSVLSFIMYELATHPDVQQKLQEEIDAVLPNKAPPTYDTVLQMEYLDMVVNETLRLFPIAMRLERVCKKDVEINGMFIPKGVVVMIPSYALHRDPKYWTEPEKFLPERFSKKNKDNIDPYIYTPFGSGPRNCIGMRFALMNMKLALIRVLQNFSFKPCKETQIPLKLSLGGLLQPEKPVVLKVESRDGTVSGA

This assay concerns the target Cytochrome P450 3A4 (Homo sapiens) (UniProt P08684). Kind of assay: Cytochrome panel assay with activity outcomes. The conditions noted are these: recombinant CYP, pro-luciferin dealkylation, luminescence, p450-cyp3a4; series mostly up to 57.1 µM.
As for `O=C(O)C[C@@H](C(=O)O)C1c2ccccc2-c2ccccc21`, the activity, negative = inhibition is -5.49% [at 11.4 µM]. For the compound `N#Cc1cccc(-c2cc(NCc3ccccc3)ncn2)c1`, the AC50 result is “inactive”. Consider `CC(=O)N1N=C(c2cccc([N+](=O)[O-])c2)OC1c1ccc(Cl)cc1Cl` (configuration not stated), for which the activity, negative = inhibition is 11.9% [at 2.29 µM]. Consider `Cc1ccc2ccccc2c1CSc1nc(N)nc2c1ncn2CC(C)C`, for which the activity, negative = inhibition is -24.4% [at 11.4 µM]. Same read-out and setting: then `CCCSc1nnc(CSc2nc3nc(C)cc(C)n3n2)o1`, with 5.19% [at 11.4 µM]. For the compound `COc1ccc2nc3oc(C(=O)NCc4cccs4)cc3cc2c1`, the AC50 entry is “inactive”. As to `COc1ccc(C(=O)c2ccccc2)cc1Br`, the AC50 entry is “inactive”.

As for `C/C(=N\NC(=O)CSCc1ccc(Cl)cc1)c1ccc2c(c1)OCCO2`, the AC50 was 14.1 µM (active). On to `CN1CCC(=C2c3ccccc3Sc3ccccc32)CC1`, for which the AC50 result is “inactive”. On the same count and under the same terms, then `c1ncc(-c2ccoc2)c(NC2CC2)n1`, with 7.94 µM (active). On to `COC(=O)c1nc(NC(=O)c2ccccc2)n[nH]1`, for which the AC50 result was “inactive”. In the case of `C[C@H](N[C@@H](C)COc1ccccc1)[C@H](O)c1ccc(O)cc1`, the AC50 result was “inactive”. Same read-out and setting: in the case of `c1cn(-c2ccnc(-c3ccc4c(c3)OCO4)n2)cn1` it was 0.631 µM (active); in that of `O=C(O)Cc1ccc(NC(=O)C2CCCCC2C(=O)O)cc1` (configuration not stated), “inactive”; in that of `O=C(Cc1cccs1)N/N=C/C(Br)=C/c1ccccc1`, “inactive”.

With `CC(=O)N1CCC2(CCCN(c3ccccn3)C2)CC1`, the AC50 result is “inactive”. Same read-out and setting: in the case of `CN(Cc1cnc2nc(N)nc(N)c2n1)c1ccc(C(=O)N[C@H](CCC(=O)O)C(=O)O)cc1` it was “inactive”. With `COCCNc1cc(-c2ccccc2CN(C)C)ncn1`, the AC50 result is “inactive”. For the compound `Cc1ccc2nc(N3CCN(S(=O)(=O)c4ccc5c(c4)OCCO5)CC3)c(C#N)cc2c1`, the AC50 is 6.31 µM (active). Take `O=c1[nH]n(-c2cccc(Cl)c2)c2ncccc12`: the AC50 entry is “inactive”.

For `CCc1c2c(nc3c(C(C)C)cccc13)-c1cccc(=O)n1C2`, the AC50 was 15.8 µM (active). As for `O=C(NC(=S)Nc1ccc2c(c1)OCO2)c1ccccc1`, the AC50 was 0.631 µM (active). Same read-out and setting: then `CCCCCCCCC(=O)NCc1cc(OC)c(O)cc1I`, with 3.16 µM (active); and `COCC(=O)N1CCC2(CC1)CCN(c1cccc(-c3ccccc3)c1)CC2`, with “inactive”.

In the case of `Cc1[nH]nc(-c2ccc(OCc3cnn(-c4ccccc4)c3)cc2O)c1Oc1ccc(F)cc1`, the AC50 is 14.1 µM (active). Consider `COc1ccc(C2=NOC(C(=O)NCCN3CCOCC3)C2)cc1` (configuration not stated), for which the AC50 result was “inactive”. Still for that read-out and setting: in the case of `O=C(Nc1ccc(Oc2ccccc2)cc1)C1CCN(c2c3c(nc4ncnn24)CCC3)CC1` it was “inactive”; in that of `CCn1cc(C(=O)O)c(=O)c2cnc(N3CCCC3)nc21`, “inactive”. For `CN(N=O)c1ccc(/C=C\c2ccnc3ccccc23)cc1`, the activity, negative = inhibition was -15.2% [at 11.4 µM]. On to `N/C(=N\O)C1COc2ccccc2O1` (configuration not stated), for which the AC50 entry was “inactive”. Consider `c1ccc2c(-c3c[nH]c4ccccc34)c3ccccc3nc2c1`, for which the AC50 is 8.91 µM (active). As for `CCC/C=C(\CCC)C(NP(=O)(c1ccccc1)c1ccccc1)c1ccc(-c2ccccc2)cc1` (configuration not stated), the AC50 is 3.98 µM (active). Regarding `FC(F)(F)c1ccccc1-c1ccc2ncnc(NC3CCNCC3)c2c1`, the AC50 result is “inactive”. Consider `O=C(OCCCN1CCCCC1)c1ccc(O)cc1`, for which the AC50 result was “inactive”. Regarding `Nc1ccc(N2C(=O)c3ccccc3C2=O)c(Cl)c1`, the AC50 is 15.8 µM (active). With `Cc1cccc(CNc2ccnc(-c3ccccc3Cl)n2)c1`, the AC50 is 3.98 µM (active). Consider `O=C(O)CC/C=C\CC[C@H]1[C@@H](N2CCCCC2)[C@@H](O)C[C@@H]1OCc1ccc(-c2ccccc2)cc1`, for which the AC50 entry was “inactive”. Regarding `O=c1c(-c2cc(F)cc(F)c2)nc2cnc(N3CCNCC3)nc2n1C1CC1`, the AC50 was 25.1 µM (active). Turning to `Cn1c(=S)c2[nH]c(SCc3cccnc3)nc2n(C)c1=O`, the AC50 is 3.16 µM (active). The same measure, in the same setting: then `CN(C)CC[C@H](c1ccc(Cl)cc1)c1ccccn1`, with “inactive”; and `O=C(CCN1CCN(c2ccccc2F)CC1)Nc1ccccc1F`, with “inactive”; and `CCOc1cccc(/C(O)=C2/C(=O)C(=O)N(Cc3cccnc3)C2c2ccco2)c1` (configuration not stated), with 12.6 µM (active). In the case of `O=C1C[C@H]2C(=O)[C@@H]1[C@@H](C(=O)O)[C@H]2C(=O)O`, the activity, negative = inhibition was -3.12% [at 11.4 µM]. As to `CC(=O)C[C@H](c1ccc([N+](=O)[O-])cc1)c1c(O)c2ccccc2oc1=O`, the AC50 result was “inactive”. `O=C(O)CN(CCN(CC(=O)O)CC(=O)O)CCN(CC(=O)O)CC(=O)O`: the AC50 entry was “inactive”. Take `CC#CCOC(=O)c1c(C)nc2sc3c(c2c1N)CC[C@@H](O)C3`: the AC50 is 3.16 µM (active). On to `COc1ccc(O[C@H]2C=C[C@@H](c3ccccc3)O[C@@H]2CO/N=C(\C)CCN2CCCCc3nc(C)c(C)cc32)cc1`, for which the AC50 is 3.98 µM (active). As to `N#Cc1cc2[nH]c(=O)c(=O)[nH]c2cc1[N+](=O)[O-]`, the AC50 result was “inactive”. Take `COc1ccc(/C(C)=N/NC(=O)c2ccc(N(C)C)cc2)cc1`: the AC50 entry was “inactive”. Regarding `N[C@@H](Cc1ccnnc1)C(=O)O`, the activity, negative = inhibition was -3.75% [at 11.4 µM]. Regarding `Cc1cc2c(nc1C)CCCN2C[C@@H](O)CN1CCN(C)CC1`, the activity, negative = inhibition was 0.272% [at 11.4 µM]. For the compound `CNc1nc(-c2ccoc2)nc2ccccc12`, the AC50 is 15.8 µM (active).

As for `O=C1CC(N2CCOCC2)C(=O)N1c1cccc(Cl)c1` (configuration not stated), the AC50 result is “inactive”. As to `Cc1ccc(C2NC(c3ccc(C)cc3)C(C)C(=NO)C2C)cc1` (configuration not stated), the AC50 was 14.1 µM (active). For the compound `COc1ccc(OCc2nnc(SCC(=O)O)n2N)cc1`, the AC50 entry was “inactive”. For the compound `CCOC(=O)N1CCN(C(=O)CN(C)S(=O)(=O)c2ccc3c(c2)C(C)(C)C(=O)N3C)CC1`, the AC50 result is “inactive”.

As to `CN1CCC2(CC1)C1CN(C)CC=C1C(C#N)=C(N)C2(C#N)C#N` (configuration not stated), the AC50 entry was “inactive”.

Source of the values: PubChem BioAssay AID1851 (National Center for Advancing Translational Sciences (NCATS), 2009).
